Assay [1] deals with Ubiquitin carboxyl-terminal hydrolase 1 (Homo sapiens) (UniProt O94782). The assay can be described thus: Inhibitors of USP1/UAF1: Pilot qHTS (AID 504865).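 Further: rhodamine fluorescence freed from ubiquitin-rhodamine substrate followed over time; top concentration of the series differs between compounds; nearly all actives have a fitted effect of over 35% in size.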 The note with it: purified USP1/UAF1, Ub-rhodamine cleavage fluorescence; series mostly up to 114 µM. The method in brief:
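Enzyme-free wells gave the negative control, while test wells held 1nM USP1/UAF1 preincubated with compound for 15 min at room temperature. Ub-Rho at 150nM final started the reaction, and fluorescence at 480/540 nm was recorded kinetically.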
A general note: qHTS replaces the single test concentration by a dilution series.

Assay [2] in a line: S16 Schwann cell PMP22 intronic element firefly luciferase assay (AID 624032). Further: nearly all actives have a fitted effect of over 30% in size. Further: potency means the concentration at half of the fitted maximal effect. The conditions noted are these: S16 rat Schwann cells, PMP22 element FLuc, 24 h; series mostly up to 57.5 µM. The gist of the method:
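Rat S16 Schwann cells stably carrying firefly luciferase driven by a PMP22 intronic element, in 10% FBS, treated 24 h at 37 C. ONE-Glo luminescence normalized to PTC124 control and DMSO (0%); curves classed by r2, magnitude and activity.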

For assay [3], the system named is DFO2036. As to the kind of experiment: qHTS profiling for inhibitors of Plasmodium falciparum proliferation (AID 504749). Further: nearly all actives have a fitted effect of over 60% in size. Further: potency means the concentration at half of the fitted maximal effect. The conditions noted are these: P. falciparum in erythrocytes, SYBR Green DNA, 72 h; series mostly up to 28.7 µM. The gist of the method:
(§1)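 SYBR Green fluorescence (ex 485 nm, em 535 nm) reports parasite DNA after 72 h compound exposure of infected red cells at 0.3% parasitemia, 2.5% hematocrit; signal normalized to 0.29 uM artemisinin and vehicle wells.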

The subject of assay [4] is DIV14. The description is as above. The note with it: P. falciparum in erythrocytes, SYBR Green DNA, 72 h; series mostly up to 28.7 µM. The method in brief: as §1
The test system of assay [5] is ICS. The description is as above. The conditions noted are these: P. falciparum in erythrocytes, SYBR Green DNA, 72 h; series mostly up to 28.7 µM. The method in brief:
as §1

Assay [6] concerns W2. The assay is described as above. The conditions noted are these: P. falciparum in erythrocytes, SYBR Green DNA, 72 h; series mostly up to 28.7 µM. The method in brief:
as §1

A short description of assay [7]: Confirmation and Secondary Assay for Modulators of Hemoglobin Beta Chain Splicing at IVS2 654 locus (AID 910).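 Further: HeLa cells stably carrying EGFP split by mutant beta-globin IVS2-654 intron.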 The note with it: HeLa EGFP-654 splicing reporter, GFP fluorescence, 48 h; series mostly up to 46.1 µM. The method in brief:
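HeLa cells stably expressing EGFP interrupted by β-globin IVS2-654 intron, seeded overnight in Opti-MEM/2% FCS, then treated 2 days at 37 °C. Restored splicing read as total peak GFP intensity per well by laser scanning cytometry (488 nm excitation, 500–520 nm emission); 500 nM antisense PNA as control.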

Assay [8] is described as follows: Confirmation and Secondary Assay for Modulators of Hemoglobin Beta Chain Splicing at IVS2 705 locus (AID 930).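 Further: HeLa cells stably expressing the EGFP-705 splicing reporter.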 The note with it: HeLa EGFP-705 splicing reporter, GFP fluorescence, 48 h; series mostly up to 46.1 µM. The method in brief:
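Restored EGFP fluorescence after 2-day compound exposure reports splicing correction in IVS2-705 EGFP reporter HeLa cells; positive control was 500 nM splice-blocking PNA oligo. Signal measured as well total peak GFP intensity (488 nm excitation).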

The nature of assay [9]: qHTS for Inhibitors of Plasmodium falciparum (DD2) proliferation (AID 504314).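 Further: parasite DNA measured by SYBR Green fluorescence after red cell lysis.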 The note with it: P. falciparum Dd2 in erythrocytes, SYBR Green growth, 72 h; series mostly up to 1.12 µM. The method in brief:
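P. falciparum Dd2 is grown in erythrocytes with test compound for 72 h at 37C under 5% CO2. Growth is scored by SYBR Green I fluorescence after detergent lysis, relative to artemisinin (0.29 uM) and DMSO controls.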

The structures appear in SMILES notation. Inconclusive results are not listed. Calls of active or inactive are those of the source. The call rests on the fitted dose curve; in most records, active means well fitted curve in the direction sought with a large enough effect; inconclusive means small, poorly fitted or top-dose-only effect, or another doubt; inactive means no such curve, though single readings can be large; an effect the other way counts as inactive or inconclusive.

Ubiquitin carboxyl-terminal hydrolase 1 (Homo sapiens), sequence (O94782 whole entry, looked up): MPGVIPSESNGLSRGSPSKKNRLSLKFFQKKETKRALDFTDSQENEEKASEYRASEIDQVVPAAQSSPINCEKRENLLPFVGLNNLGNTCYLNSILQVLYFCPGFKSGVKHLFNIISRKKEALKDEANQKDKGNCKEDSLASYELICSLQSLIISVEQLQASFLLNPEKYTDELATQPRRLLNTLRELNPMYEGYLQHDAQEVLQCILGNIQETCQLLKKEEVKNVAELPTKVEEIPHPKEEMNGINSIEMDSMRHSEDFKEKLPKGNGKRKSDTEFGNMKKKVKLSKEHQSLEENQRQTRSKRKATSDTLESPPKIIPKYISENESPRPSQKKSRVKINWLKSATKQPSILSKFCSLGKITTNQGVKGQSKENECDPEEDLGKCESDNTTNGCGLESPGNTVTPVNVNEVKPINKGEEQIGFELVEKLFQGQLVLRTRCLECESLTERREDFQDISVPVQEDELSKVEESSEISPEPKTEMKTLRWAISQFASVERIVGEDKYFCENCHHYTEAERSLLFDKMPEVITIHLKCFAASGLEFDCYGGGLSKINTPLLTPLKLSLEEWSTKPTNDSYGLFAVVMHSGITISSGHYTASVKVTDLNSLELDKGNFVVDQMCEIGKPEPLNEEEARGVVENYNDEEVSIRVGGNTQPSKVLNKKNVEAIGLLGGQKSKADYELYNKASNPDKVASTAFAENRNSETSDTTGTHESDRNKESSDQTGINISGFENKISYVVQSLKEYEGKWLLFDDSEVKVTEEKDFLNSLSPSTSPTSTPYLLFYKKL

In the case of `OC[C@@H](O)C(O[C@@H]1O[C@@H](CO)[C@H](O)[C@H](O)[C@H]1O)[C@H](O)[C@@H](O)CO` (stereo partly specified), the Potency entry in assay [1], in assay [2], in assay [3], in assay [4], in [5] and in [6] was “inactive” throughout.

As to `COc1ccc(C(=O)/C(Br)=C/C(=O)O)cc1`, the Potency entry in assay [1], in assay [3] and in [4] was “inactive” each time. Moreover, the Potency in assay [2] is 14.4 µM (active).

With `CC1OC(OC2C(O)CC(OC3C(O)CC(OC4CCC5(C)C(CCC6C5CCC5(C)C(C7=CC(=O)OC7)CCC65O)C4)OC3C)OC2C)CC(O)C1O` (stereo unspecified), the Potency entry in [1] is “inactive”.

With `CC(=O)OC1C([N+]2(C)CCCCC2)C[C@H]2C3CC[C@H]4C[C@H](OC(C)=O)C([N+]5(C)CCCCC5)CC4(C)C3CCC12C` (stereo partly specified), the Potency result in assay [2] and in assay [5] was “inactive” in each case.

`C#C[C@@]1(O)CC[C@@H]2[C@H]3CCC4=C/C(=N\O)CC[C@H]4[C@@H]3CC[C@]21CC`: the Potency result in assay [1], in [3] and in assay [4] was “inactive” throughout.

On to `C/C=C1/NN(CCCN2CCN(c3cccc(Cl)c3)CC2)C(=O)N1CCOc1ccccc1`, for which the Potency result in assay [3] is “inactive”. Moreover, in assay [6], the Potency was 5.36 µM (active).

With `O=C(NC(CO)C(O)c1ccc([N+](=O)[O-])cc1)C(Cl)Cl` (stereo unspecified), the Potency result in [7], in assay [8], in [1] and in assay [2] was “inactive” throughout.

For `C=CCN1c2ccccc2[C@]23C[C@@H](C(=O)OC)N(S(=O)(=O)c4ccc(C(F)(F)F)cc4)C2=NC(C(=O)OC)=C(C(=O)OC)[C@H]13`, in assay [9], the Potency result was “inactive”.

Regarding `CCC(=O)OC1C(N(C)C)CC(C)O[C@H]1O[C@H]1[C@H](C)[C@@H](O[C@H]2CC(OC)[C@@H](O)C(C)O2)[C@H](C)C(=O)O[C@@H](CC)[C@](C)(O)[C@@H](O)[C@H](C)C(=O)[C@@H](C)C[C@]1(C)O` (stereo partly specified), the Potency result in assay [1], in assay [2] and in assay [4] was “inactive” in each case. In addition, in assay [6], the Potency was 6.75 µM (active).

Consider `COc1ccc(CC(C)NCC(O)c2ccc(O)c(NC=O)c2)cc1` (stereo unspecified), for which, in [1], the Potency result is “inactive”.

Take `C/C(=C(/CCOC(=O)C(C)C)SS/C(CCOC(=O)C(C)C)=C(\C)N(C=O)Cc1cnc(C)nc1N)N(C=O)Cc1cnc(C)nc1N`: the Potency entry in assay [1], in [4], in assay [5] and in assay [6] was “inactive” throughout.

Turning to `CC1=C(/C=C/C(C)=C\C=C\C(C)=C\C=C\C=C(C)\C=C\C=C(C)\C=C\C2=C(C)C[C@@H](O)CC2(C)C)C(C)(C)C[C@H](O)C1`, the Potency was 12 µM (active) in assay [4], 1.12 µM (active) in [5] and 8.49 µM (active) in assay [6].

On to `C[C@H]1Cc2c(COc3ccccc3)nc3c(c2CO1)CN(C(=O)c1ccco1)CC3`, for which the Potency entry in [9] was “inactive”.

For `Nc1nc(Cl)nc2c1ncn2[C@@H]1O[C@H](CO)[C@H](O)C1F` (stereo partly specified), the Potency entry in [1], in [3], in assay [4], in assay [5] and in assay [6] was “inactive” throughout. Also, in assay [2], the Potency is 0.907 µM (active).

On to `C=CCN1CC(C(=O)N(CCCN(C)C)C(=O)NCC)CC2c3cccc4[nH]cc(c34)CC21` (stereo unspecified), for which the Potency result in assay [1] and in assay [3] was “inactive” each time. For the same molecule, the Potency was 15.1 µM (active) in [4], 12.6 µM (active) in [5] and 6.01 µM (active) in assay [6].

For the molecule `OCC(O)C(O)C(O)C(O)CO` (stereo unspecified), the Potency entry in assay [1], in [2], in [3], in assay [4], in assay [5] and in assay [6] was “inactive” each time.

Consider `CC1=C(C/C=C(\C)CCCC(C)CCCC(C)CCCC(C)C)C(=O)c2ccccc2C1=O` (stereo unspecified), for which the Potency entry in assay [3] was “inactive”. The Potency in [5] was 3.98 µM (active); in assay [6], 4.78 µM (active).

`C=C1CCC(O)C/C1=C/C=C1\CCC[C@]2(C)[C@@H]([C@H](C)/C=C/[C@H](C)C(C)C)CC[C@@H]12` (stereo partly specified): the Potency in assay [2] was 36.1 µM (active). For the same molecule, the Potency result in [4] is “inactive”.

For `CC[C@H]1OC(=O)[C@H](C)C(=O)[C@H](C)[C@@H](OC2O[C@H](C)C[C@H](N(C)C)[C@@H]2O)[C@@](C)(OC)C[C@@H](C)C(=O)[C@@H](C)C2N(CCCCn3cnc(-c4cccnc4)c3)C(=O)O[C@@]21C` (stereo partly specified), the Potency entry in assay [3] was “inactive”. Moreover, the Potency in assay [4] is 12 µM (active); in [5], 10 µM (active).

The record behind these values is PubChem BioAssay (NCATS).
